# Key:
# Assay in all cases: PBM binding z-score (relative to random genomic background probes); higher = stronger binding; sequences stand for … in GC…GCGATTGACAGCGTAGAATGAAGG
# [1] = tested on: FXR:RXRa (NR concentration 270 nM, RXRa partner concentration 90 nM)
# Outline: (§1)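 Probes were double-stranded and carried 34-nt variable regions with direct-repeat seeds, single-nucleotide variants, half-site ablations and random human genomic background sequences, printed on custom Agilent 4×180K protein-binding microarrays. Arrays were incubated 1 h with ligand-free nuclear receptor dimers in PBS pH 7.4, 2% milk, 0.02% Triton X-100, 1 mM DTT, 0.2 mg/mL BSA and 0.4 mg/ml salmon testes DNA. Antibodies against each partner (one per run) detected binding, and scanned fluorescence was regression-normalized. Binding z-scores use the random background probes as reference.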
# [2] = tested on: LXRa:RXRa (NR concentration 270 nM, RXRa partner concentration 90 nM)
# Outline: as §1
# [3] = tested on: LXRa homodimer (NR concentration 270 nM)
# Outline: as §1
# [4] = tested on: LXRb:RXRa (NR concentration 270 nM, RXRa partner concentration 90 nM)
# Outline: as §1
# [5] = tested on: LXRb homodimer (NR concentration 270 nM)
# Outline: as §1
# [6] = tested on: PPARa:RXRa (NR concentration 270 nM, RXRa partner concentration 90 nM)
# Outline: as §1
# [7] = tested on: PPARg:RXRa (NR concentration 180 nM, RXRa partner concentration 90 nM)
# Outline: as §1
# [8] = tested on: PPARg:RXRa 270nM:90nM, anti-RXR (NR concentration 270 nM, RXRa partner concentration 90 nM)
# Outline: as §1
# [9] = tested on: PPARg:RXRa 30nM:10nM, anti-RXR (NR concentration 30 nM, RXRa partner concentration 10 nM)
# Outline: as §1
# [10] = tested on: PPARg:RXRa 90nM:30nM, anti-RXR (NR concentration 90 nM, RXRa partner concentration 30 nM)
# Outline: as §1
# [11] = tested on: PPARg:RXRa DBDmut IVT, anti-RXR (DBD mutation: RXRa K156A/R161A, NR concentration 270 nM, RXRa partner concentration 90 nM)
# Outline: as §1
# [12] = tested on: PPARg:RXRa IVT, anti-PPARg (NR concentration 270 nM, RXRa partner concentration 90 nM)
# Outline: as §1
# [13] = tested on: PPARg DBDmut:RXRa IVT, anti-PPARg (DBD mutation: PPARg1 K132A/R137A, NR concentration 270 nM, RXRa partner concentration 90 nM)
# Outline: as §1
# [14] = tested on: PPARg DBDmut IVT, anti-PPARg (DBD mutation: PPARg1 K132A/R137A, NR concentration 270 nM)
# Outline: as §1
# [15] = tested on: PPARg homodimer (NR concentration 180 nM)
# Outline: as §1
# [16] = tested on: PXR:RXRa (NR concentration 270 nM, RXRa partner concentration 90 nM)
# Outline: as §1
# [17] = tested on: PXR homodimer (NR concentration 270 nM)
# Outline: as §1
# [18] = tested on: RARa:RXR (NR concentration 270 nM, RXRa partner concentration 90 nM)
# Outline: as §1
# [19] = tested on: RARa homodimer (NR concentration 270 nM)
# Outline: as §1
# [20] = tested on: RARb:RXRa (NR concentration 270 nM, RXRa partner concentration 90 nM)
# Outline: as §1
Sequence,PBM binding z-score [1],PBM binding z-score [2],PBM binding z-score [3],PBM binding z-score [4],PBM binding z-score [5],PBM binding z-score [6],PBM binding z-score [7],PBM binding z-score [8],PBM binding z-score [9],PBM binding z-score [10],PBM binding z-score [11],PBM binding z-score [12],PBM binding z-score [13],PBM binding z-score [14],PBM binding z-score [15],PBM binding z-score [16],PBM binding z-score [17],PBM binding z-score [18],PBM binding z-score [19],PBM binding z-score [20]
ATCGAGAGGTCGACGAGGTGAGTATACACCGTTT,3,2.28,-0.165,1.65,-0.204,3.36,1.95,2.03,0.529,1.52,0.355,1.71,-0.00601,0.563,0.663,2.43,0.615,2.84,-0.215,2.8
AATACAGGGTCATCGTGGGCCAGAGTACGCACAG,7.26,6.08,2.41,4.65,0.911,5.96,6.73,5.81,2.73,4.56,2.57,4.37,0.764,1.07,2.16,4.59,0.368,4.92,0.514,4.36
AGAATGAGGTTAGTAAGATCAGGGAATTGCGGTC,0.169,0.283,-0.393,0.342,-0.18,1.6,1.07,1.06,0.16,0.634,2.97,2.49,0.854,-0.148,0.454,0.1,0.333,0.331,0.721,1.22
TGTCAAAGTGCAAAGGTAACGTAAGTATCCACAC,1.4,1.63,-0.525,1.5,-0.151,3.32,5.23,5.16,2.4,4.4,0.00516,2.98,0.574,0.92,1.09,1.76,0.397,2.57,0.0756,2.38
ATCTCTAGGCAAAGATAGTTCAGTGAATGCAAAT,-0.415,0.271,0.124,-0.207,0.263,-0.233,0.154,-0.151,-0.0446,-0.153,0.0233,0.0871,0.389,0.566,-0.0165,-0.0478,0.35,-0.456,0.524,0.211
CCTATTAGTAGACCATAAGGGCAACCGAAGCTCG,0.44,0.377,0.422,0.468,0.364,0.752,0.777,1.21,0.45,0.915,1.88,1.11,0.0545,0.0708,1.4,0.71,0.501,0.768,1.33,1.25
ATAGACAGGTGATGAAGGTAACTCAGGCTATCAT,-0.202,-0.185,-0.277,-0.324,0.162,-0.103,0.6,0.152,0.156,-0.14,-0.221,0.67,1.3,0.102,0.341,-0.261,0.251,-0.0358,0.641,0.316

# From the supplement of paper PMC6555819
